{"source": "PubChem BioAssay AID431", "about": "(Sanford-Burnham Center for Chemical Genomics, 2006)", "note": "In all, about 63,000 compounds went through this assay and about 1,100 (1.7%) were called active. This is one part of a sample in which actives are shown more often than they occur. Measured potencies and affinities stand elsewhere. Unmarked numbers belong to inactive results.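 How the source made its calls: active means compounds whose percent cytotoxicity in the single-dose primary screen, scaled between solvent and toxic-drug controls, exceeds 50; inactive means the rest.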"}
{"experiment": "viability loss of HPDE-C7K cells – cell-based, fluorescence, HTS, primary screen (AID 431);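 further: 0% = DMSO solvent wells and 100% = doxorubicin-treated wells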", "conditions": "HPDE-C7K KRASV12 cells, Alamar Blue viability, 48 h; at 10 µM; stronger effect = higher value"}
{"compound": "COc1ccc(C2CC(=O)c3c(C)nc(N4CCN(Cc5ccccc5)CC4)nc3C2)cc1OC", "note": "(stereo not given)", "cytotoxicity": "39.3%"}
{"compound": "CC1=CC(C)(C)Nc2ccc(C)cc21", "cytotoxicity": "-5%"}
{"compound": "Cc1ccc(C#N)c(SCc2cc3c(cc2Cl)OCO3)n1", "cytotoxicity": "2.4%"}
{"compound": "COc1ccc(Br)cc1C(=O)Nc1ccc(O)cc1", "cytotoxicity": "-14.3%"}
{"compound": "Cn1c(=O)[nH]c(=O)c2c1nc(CN1CCN(c3cccc(Cl)c3)CC1)n2Cc1ccccc1Cl", "cytotoxicity": "2.2%"}
{"compound": "COC(=O)c1ccc(S(=O)(=O)N2C3CCC2CC(NC(=O)NC2CCCCC2)C3)cc1", "note": "(stereo not given)", "cytotoxicity": "-5.3%"}
{"compound": "CN(C)CCCN1c2ccccc2CCc2ccc(Cl)cc21", "cytotoxicity": "47.6%"}
{"compound": "O=C(Nc1nnc(-c2cccs2)o1)c1cccc(C(F)(F)F)c1", "cytotoxicity": "77.3% (active)"}
{"compound": "CN1CCN(C(=O)c2ccc3ccccc3c2)CC1", "cytotoxicity": "-8.1%"}
{"compound": "O=C(NCc1ccco1)c1cc2ccccc2o1", "cytotoxicity": "7.8%"}
{"compound": "CN(Cc1ccco1)C(=O)Cn1c(=O)oc2cc(S(=O)(=O)NCc3ccccc3)ccc21", "cytotoxicity": "13.3%"}
{"compound": "CCOC(=O)C1=CN(C)C=C(C(=O)OCC)C1c1ccsc1", "cytotoxicity": "6.2%"}
{"compound": "CNc1cc(C)nc(-n2nc(C)cc2C)n1", "cytotoxicity": "-14.9%"}
{"compound": "C=Cn1c(N2CCOCC2)nc2c1c(=O)[nH]c(=O)n2C", "cytotoxicity": "-2.9%"}
{"compound": "CCC(C)(C)NC(=O)C(c1ccccc1F)N(Cc1ccco1)C(=O)Cn1nnc2ccccc21", "note": "(stereo not given)", "cytotoxicity": "-4.3%"}
{"compound": "COc1ccc(-c2nnc3sc(-c4cccs4)nn23)cc1OC", "cytotoxicity": "11.7%"}
{"compound": "C=CCOn1c(=O)c(=O)n(OCc2ccccc2)c2ccccc21", "cytotoxicity": "-23.8%"}
{"compound": "C=CCNC(=O)c1c(N)n(-c2cccc(S(N)(=O)=O)c2)c2nc3ccccc3nc12", "cytotoxicity": "8.3%"}
{"compound": "CCOC(=O)c1[nH]c2ccc(C)cc2c1N=C(C)N(C)C", "cytotoxicity": "70% (active)"}
{"compound": "CN1C(=O)CSc2ccc(NC(=O)Nc3ccccn3)cc21", "cytotoxicity": "-13.1%"}
{"compound": "O=C(CN1CCN(C(=O)c2cccs2)CC1)NC1CCCCC1", "cytotoxicity": "-4.4%"}
{"compound": "N#CC1=C(N)Oc2cc(O)ccc2C1c1ccncc1", "note": "(stereo not given)", "cytotoxicity": "-1.3%"}
{"compound": "O=C(c1ccco1)N1CCN(c2c(-c3ccccc3)c3cc(Cl)ccc3[nH]c2=O)CC1", "cytotoxicity": "81.6% (active)"}
{"compound": "C=CCn1c2ccccc2c2nnc(SCN3C(=O)c4ccccc4C3=O)nc21", "cytotoxicity": "7.6%"}
{"compound": "Clc1ccc(NC2=NCCC2)cc1Cl", "cytotoxicity": "-1.4%"}
{"compound": "Cc1cccc(S(=O)(=O)C(C#N)c2nc3ccccc3nc2N2CCCC2)c1", "note": "(stereo not given)", "cytotoxicity": "-13.4%"}
{"compound": "Cn1c(SCc2nc3ccccc3[nH]2)nnc1-c1cccs1", "cytotoxicity": "-13.1%"}
{"compound": "c1nc(N2CCN(Cc3ccc4c(c3)OCO4)CC2)c2[nH]cnc2n1", "cytotoxicity": "-0.7%"}
{"compound": "COc1ccccc1N1CCN(C(=O)CCCCn2c(=O)[nH]c3ccsc3c2=O)CC1", "cytotoxicity": "1.8%"}
{"compound": "Fc1cccc(Cl)c1Cn1nnc(-c2ccc3c(c2)OCO3)n1", "cytotoxicity": "-3.6%"}
{"compound": "Cn1c(SCC(=O)c2ccc3c(c2)OCO3)nnc1-c1ccccn1", "cytotoxicity": "3.1%"}
{"compound": "CCc1ccc2oc(-c3cc(N)ccc3O)nc2c1", "cytotoxicity": "7.1%"}
{"compound": "N=c1c(C(=O)NC2CCCC2)cc2c(=O)n3ccccc3nc2n1CCN1CCOCC1", "cytotoxicity": "-8.1%"}
{"compound": "CCOC(=O)CS(=O)(=O)c1nc(-c2ccccc2)cc(C(F)(F)F)n1", "cytotoxicity": "34.5%"}
{"compound": "Cn1c(C(=O)OCC(=O)NCc2cccs2)cc2sccc21", "cytotoxicity": "-3.4%"}
{"compound": "CCc1nc(SCC(=O)Nc2cc(C)on2)n[nH]1", "cytotoxicity": "-9.6%"}
{"compound": "COc1ccc(C(=O)Oc2ccc3c(c2)OCO3)cc1OC", "cytotoxicity": "-16.2%"}
{"compound": "Cc1c(NC(=O)c2ccc(=O)oc2)c(=O)n(-c2ccccc2)n1C", "cytotoxicity": "-10.4%"}
{"compound": "O=C(CC(c1ccco1)C1CCCCC1=O)c1ccco1", "note": "(stereo not given)", "cytotoxicity": "14.2%"}
{"compound": "N#CCCC12CCCCC1=Nc1ccccc12", "note": "(stereo not given)", "cytotoxicity": "-11.5%"}
{"compound": "CC(=O)Oc1ccc(N2C(=O)CCC2=O)cc1", "cytotoxicity": "-3.8%"}
{"compound": "COCCOC(=O)C1=C(C)NC2=C(C(=O)CCC2)C1c1ccc(N(C)C)cc1", "note": "(stereo not given)", "cytotoxicity": "3%"}
{"compound": "Cc1ccc(NC(=O)c2nnn(-c3cc(C)cc(C)c3)c2N)cc1", "cytotoxicity": "51.9% (active)"}
{"compound": "CCOC(=O)N1CCN(C(=O)c2ccccc2CCc2ccccc2)CC1", "cytotoxicity": "12.2%"}
{"compound": "C=C(C)COc1ccc(-c2[nH]ncc2Oc2ccccc2OCC)c(O)c1", "cytotoxicity": "78.4% (active)"}
{"compound": "CSc1nc(NCc2ccco2)c2c3c(sc2n1)CN(C)CC3", "cytotoxicity": "-5.3%"}
{"compound": "Cn1c(=O)c2c(nc(NCCCN3CCOCC3)n2Cc2ccc(Cl)c(Cl)c2)n(C)c1=O", "cytotoxicity": "-1.2%"}
{"compound": "CC1Cc2cc(C3(O)C(=O)c4ccccc4C3=O)ccc2N1", "note": "(stereo not given)", "cytotoxicity": "-0.9%"}
{"compound": "O=C(Nc1ccc(C(F)(F)F)cc1Cl)c1ccc(Cn2cc(Br)cn2)o1", "cytotoxicity": "124% (active)"}
{"compound": "O=C(CN(Cc1ccco1)C(=O)CNS(=O)(=O)c1ccc(F)cc1)NCc1ccc(F)cc1", "cytotoxicity": "1.2%"}
{"compound": "O=C(CN1CCN(C(=O)c2ccccc2F)CC1)Nc1ccc(Br)cc1", "cytotoxicity": "-5.9%"}
{"compound": "COc1ccc(S(=O)(=O)N(C)CC(=O)N2CCC(C)CC2)cc1Cl", "cytotoxicity": "9.5%"}
{"compound": "COc1cc(C(=O)N2CCN(c3cc(Cl)ccc3Cl)CC2)cc(OC)c1OC", "cytotoxicity": "65.3% (active)"}
{"compound": "CC(CN1CCCCC1)OC(=O)c1cc2ccccc2o1", "note": "(stereo not given)", "cytotoxicity": "-6.7%"}
{"compound": "COc1ccccc1NC(=O)N(Cc1ccco1)Cc1cc2cc(C)cc(C)c2[nH]c1=O", "cytotoxicity": "74.7% (active)"}
{"compound": "CC1=C(C(=O)OCc2ccccc2)C(c2ccco2)C2=C(CC(C)(C)CC2=O)N1", "note": "(stereo not given)", "cytotoxicity": "7.4%"}
{"compound": "Cc1c(-c2nc(N)nc(Nc3ccccc3F)n2)oc2ccccc12", "cytotoxicity": "14.6%"}
{"compound": "COc1ccccc1-c1nnc2sc(-c3ccc(N(C)C)cc3)nn12", "cytotoxicity": "44%"}
{"compound": "Cn1c(NCc2ccco2)nc2c1c(=O)n(Cc1ccc(Cl)c(Cl)c1)c(=O)n2C", "cytotoxicity": "8.9%"}
{"compound": "O=C(NCCc1ccccc1)C1CCCN(S(=O)(=O)c2cccnc2)C1", "note": "(stereo not given)", "cytotoxicity": "-7.8%"}
{"compound": "Clc1ccc2nc(NC3=NCN(CCN4CCOCC4)CN3)nc(-c3ccccc3)c2c1", "cytotoxicity": "8.5%"}
{"compound": "Cc1cccc(Nc2nc(NCc3ccco3)nc(N3CCOCC3)n2)c1", "cytotoxicity": "63.9% (active)"}
{"compound": "COC(=O)c1ccc(-c2nc3ccccc3o2)cc1", "cytotoxicity": "-20.7%"}
{"compound": "CCOC(=O)N1CCN(C(=O)COc2ccc(S(=O)(=O)NC3CCCCC3)cc2C)CC1", "cytotoxicity": "-6.6%"}
{"compound": "Cc1ccccc1C(=O)Nc1nnc(-c2ccc(F)cc2)o1", "cytotoxicity": "10.5%"}
